Measured values from the supplement of paper PMC11417369.
± gives the standard deviation of the averaged measurements. Over roughly 25,000 sequences, “ln(normalized median fluorescence intensity)” has its median near 8.6; the highest 2% begin near 10. The sample holds the highest values, similar sequences and a random draw of the others, so the mix is not that of the screen.

test system: PfAP2-EXP AP2 domain (GST-tagged); assay: gcPBM binding intensity (ln(normalized median fluorescence intensity)); higher = stronger DNA binding
How it was run: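 The highest Masliner-normalised natural-log median intensity across replicate spots of either probe orientation is reported as binding intensity. GST-tagged P. falciparum DNA-binding domains expressed in E. coli were applied for 1 h to an Agilent 4 × 180k array of primer-extended double-stranded 36-bp intergenic genomic probes plus negative controls, and bound protein was detected with Alexa488 anti-GST antibody and scanned at 488 nm.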

Sequence | gcPBM binding intensity (ln)
TATTTATTCTCCAACACACACACATATATATATATA [CACACA_site2894] | 10.1 ± 0.43
AAAATATAATATAATGCACACATAAAAAAAAAAAAA [CACACA_site7989] | 8.52 ± 0.49
TCAAAAATGAGTTACACACACACATATATATATATA [CACACA_site2229] | 10.2 ± 0.47
TCATGGAATATTTAAAGTACAAAAAGTGTTCTTTAC [XGTACX_site715] | 8.21 ± 0.3
TTTTTTTTTTTTAATACACACATATTTATATTTATT [CACACA_site7802] | 8.44 ± 0.3
ATGTGTGTATACATCAATTATATATATATTATGTAT [GTGCAC_negctrl_site720] | 8.6 ± 0.33
AGAAAAAAGAGGGATACACACAAACATATATTTATA [CACACA_site7122] | 8.81 ± 0.29
TTTTTTTTTTGATGTTGTACATATATATTATATATA [XGTACX_site6377] | 8.55 ± 0.41
ATAATATATGAAAGTGGTACACAAAGGAAAATAAAA [XGTACX_site333] | 9.14 ± 0.57
TACTGATCCACATTTATACACACCTCGGTTTGTAGA [CACACA_site417] | 8.56 ± 0.4
GGGGACGCGGGTGGGGGTACTCACACTATGCAAAAT [XGTACX_site7745] | 10.3 ± 0.4
TTTATTATATTTTTTTGTACATATTGATGTATATAA [XGTACX_site6527] | 8.59 ± 0.28
ATGCTCAGGAAAACATGTACAAAATTATTTGTTATA [XGTACX_site4306] | 8.31 ± 0.34
ATCATATTTTTATGTGTGCACTTTTTTTTTTTTTTT [GTGCAC_site9555] | 9.02 ± 0.099
AAAGGATATAGACACACACACACATATATATATATA [CACACA_site2200] | 10.2 ± 0.14
TAATTTTTTTTAATAACACACATATATATATATATA [CACACA_site813] | 10.47 ± 0.042
TTTTTTTTTTTTTTTACACACAAATGTATACTATAT [CACACA_site1787] | 8.46 ± 0.43
AAAATTAAAAATTACTGTACGTATTAGAGAATAAAT [XGTACX_site2567] | 8.53 ± 0.32
TACATTCTAATAATTGCACACTGGTTATTAAAAGGA [CACACA_site1614] | 8.4 ± 0.29
AAAAAAAAAAGACACACACACATATAAATATAAATA [CACACA_site6899] | 8.75 ± 0.38
TATATATATATATATATATATATTTTTATTATATAT [XGTACX_negctrl_site89] | 10.2 ± 0.52
GTATATATTTTGTATTCATTTGTCACATATAATAGA [CACACA_negctrl_site506] | 8.69 ± 0.5

Sequence | gcPBM binding intensity (ln)
TACTTATTGTGATACTTATATTATTTTATGATTAAA [XGTACX_negctrl_site353] | 8.36 ± 0.39
TTTCATTAATCTAATAGTACAGAAAATTGAGAAAAA [XGTACX_site8395] | 8.72 ± 0.34
TATAAATTTAAAATGACACACACTAAAATTATTTAA [CACACA_site1239] | 8.36 ± 0.42
ATAAAATTATATTTTGCATGCAGGCCTTTTTCTTAA [TGCATGCA_site1030] | 9.94 ± 0.14
AAAAGATAATTATGCACACACACACCCCCACCCAAC [CACACA_site2570] | 10.67 ± 0.099
ATTTATTAATTACCATGTATAAAAAATTATATAATA [CACACA_negctrl_site581] | 8.19 ± 0.51
GTAAATATATAAACATGTACATATATAAATATATAA [XGTACX_site7262] | 8.51 ± 0.33
AAACATAAGGGACACACACACATATATATATATATA [CACACA_site5920] | 10.3 ± 0.16
AAAAAAAAAAAAAATATATATATATATATATATATA [CACACA_negctrl_site540] | 10.2 ± 0.2
TTTTTTTTATTTTGTTGTACGCTTATTTGTATATAT [XGTACX_site7325] | 8.95 ± 0.45
CAAAATAAAAAATTCACACACATATAAATATAAATA [CACACA_site7065] | 8.54 ± 0.24
TATAAATAAAAACACACACACATATATATATATATA [CACACA_site2319] | 10.1 ± 0.32
ATTACAAATATAATATGTACTTAAATATAATTAAAA [XGTACX_site7038] | 8.17 ± 0.34
TAAAAATTAAAGTGTACACATATATATATATATATA [CACACA_site4781] | 10.2 ± 0.38
ATATATATATATATATGTACATATATATATTATATT [XGTACX_site6303] | 10 ± 0.62
CCTAAATAAATGGACACACACATATTTATATTTATA [CACACA_site6789] | 8.46 ± 0.45
GCAAATATGTTGATATGTACATATATATATATATAT [XGTACX_site445] | 10.2 ± 0.45
ATAAATAAATAAATACGTACATATATATATATATAT [XGTACX_site8838] | 9.98 ± 0.38
AACTTCTTTTTTATAACACACAAAATATATATACAA [CACACA_site282] | 8.69 ± 0.42
CACAGTGATATAAAAACACACATGAATTCTAATTTC [CACACA_site6884] | 8.3 ± 0.21
TATATATATACTTAATGTACATATATATATATATAT [XGTACX_site3102] | 10.3 ± 0.2
TTTTGTGATCTTACCACCTTTCATAATATTAATAAA [GTGCAC_negctrl_site360] | 8.61 ± 0.31
